Shiga toxin inh – inhibitors of Shiga toxin in Vero cells. Vero cells, Shiga toxin protein synthesis inhibition reporter. inhibition, % at 38.7 µM. 290,000 compounds, 9.2% hits; in the data active = inhibition mostly above about 28%, no sharp cut-off; inactive = mostly below about 43%
Cycloheximide cs – counter-screen hit for Shiga toxin inhibitors, cycloheximide. cell reporter, cycloheximide protein synthesis inhibition counterscreen. max response, %. 300,000 compounds, 12% hits. AID 2314; in the data active = max response mostly above about 13%, no sharp cut-off; inactive = mostly below about 14%; also: read at 38.3 µM for the half of the compounds with a filed dose
NS1 inh – influenza NS1 inhibition | Potency, µM (doses to about 46.1 µM) | 270,000 compounds, 0.4% hits; also: actives are rising curves; nearly all actives have a fitted effect of over 50% in size
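In this qHTS, NS1 from influenza A is expressed in budding yeast, where it slows growth. Cells are switched from glucose to 2% galactose medium (pH 6.0, -URA), treated with compound, and growth recovery is read at OD600.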
SARS PLpro yeast – SARS-CoV PLP inhibition in yeast; AID 485353; 330,000 compounds, 0.19% hits; Potency, µM (highest dose often 32.9 µM), hits mostly activators; S. cerevisiae expressing SARS-CoV PLpro, growth rescue; also: nearly all actives have a fitted effect of over 55% in size
Each line names hits and unclear results; the compound was inactive in the other large screens. Most compounds without a hit are left out; they make up all but 12% or so of the library. Unless noted, calls follow the shape of the full dose curve.

CC(CCc1ccccc1)NC(=O)C(=O)Nc1ccccc1 (stereo not drawn)	Shiga toxin inh 100, Cycloheximide cs 56
COc1ccc(Cc2nc(C(=O)Nc3ccccc3)cs2)cc1	Shiga toxin inh 51.6, Cycloheximide cs 38.8
CCN1C(=O)S/C(=C/c2ccsc2)C1=O	none
COC(=O)c1ccccc1NC(=O)c1sc(N)nc1C	none
Fc1ccc(-c2cc3nc4c(c(N5CCOCC5)n3n2)CCCC4)cc1	Shiga toxin inh 95, Cycloheximide cs 29
C/C(=N\NC(=O)c1cccc2ccccc12)c1cccs1	Shiga toxin inh 70, Cycloheximide cs 29
O=C1CN(S(=O)(=O)c2c(F)cccc2F)CCN1S(=O)(=O)c1ccc2c(c1)OCCO2	none (no result: NS1 inh, SARS PLpro yeast)
O=C(C1=C[C@@H](C2CCCCC2)C[C@@H](OCc2ccc(CO)cc2)O1)N1CCN(Cc2ccccc2)CC1	none
Oc1ccccc1/C=N/NC(=S)NC1CC2CCC1C2 (stereo not drawn)	Shiga toxin inh 44.9, Cycloheximide cs 32.0
O=C(Nc1ccccc1)[C@@H]1[C@@H]2C(=O)N(c3ccc(F)cc3)C(=O)[C@@H]2[C@H]2C=CC=NN21	none
CCOc1ccc2nc(Cl)c(C3CC(c4ccco4)=NN3S(C)(=O)=O)cc2c1 (stereo not drawn)	none
Cc1ccc2nc(NC(=O)c3ccccc3F)sc2c1	Shiga toxin inh 83, Cycloheximide cs 39
Cc1ccc(CNC(=O)COc2ccccc2-c2ccccc2)cc1	none
CC1=NN(C(N)=S)C(=O)C1N=Nc1ccccc1 (stereo not drawn)	none (no result: NS1 inh)
Cc1nc(-c2ccc(Cl)cc2)sc1C1(C)CC(c2ccc(F)cc2)=NO1 (stereo not drawn)	Shiga toxin inh 47.4, Cycloheximide cs 25.0
O=C(CN1C(=O)c2ccccc2C1=O)NCCc1c[nH]c2ccc(Cl)cc12	none
O=C(Nc1ccc(C(=O)N2CCOCC2)cc1)c1cccs1	NS1 inh inconclusive
CC(C)C(=O)Nc1nc(-c2ccccc2)ns1	Shiga toxin inh 96, Cycloheximide cs 48
Cc1cc(C)n2nc(C(=O)OCC(=O)N(C)C3CCCCC3)nc2n1	none (no result: Shiga toxin inh, Cycloheximide cs, NS1 inh)
COc1cc2[nH]c3c(=O)n4c(nc3c2cc1OC)SCCC4	Shiga toxin inh 31, Cycloheximide cs 25 (no result: NS1 inh)
Cc1nn(Cc2c(F)c(F)c(F)c(F)c2F)c(C)c1NC(=O)c1cccc(COc2ccc(Cl)cc2)c1	Shiga toxin inh 135.8, Cycloheximide cs 83.3
O=C(NCCc1ccc([N+](=O)[O-])cc1)c1ccccc1	Shiga toxin inh 61, Cycloheximide cs 29
CCCn1c(SCC(=O)NC2CCCCC2)nnc1-c1cccnc1	none
O=C(N/N=C1/CCSC1)c1cc(Br)ccc1O	none
CS(=O)(=O)c1ccc2nc(NC(=O)c3ccc(Cl)cc3)sc2c1	Cycloheximide cs 15.6
Cc1ccc(NC(=O)CSCC(=O)NCCc2ccccc2)cc1	none
CCCOc1ccc(C(=O)Nc2cccnc2)cc1	Cycloheximide cs 28.7 (no result: Shiga toxin inh)
CCOC1OC(=O)C(Cl)=C1Nc1cc(C)ccc1C (stereo not drawn)	none (no result: NS1 inh)
Cc1cccc(-n2cnc3cc(C(=O)N4CCCCC4)ccc32)c1	Shiga toxin inh 100, Cycloheximide cs 41
Cc1ccc(S(=O)(=O)NCCc2cn3nc(C)c(C)nc3n2)cc1C	none
Cc1nn(C)cc1CN(C)C(=O)CCc1nnc(CCC2CCCCC2)o1	Cycloheximide cs 11
CCOC(=O)c1sc(NC(=O)c2ccccc2)cc1C	Shiga toxin inh 122, Cycloheximide cs 70
O=C(OC(C(=O)NCC1CCCO1)c1ccc(F)cc1)c1cccs1 (stereo not drawn)	none
CCC(=O)/C=C1/Sc2ccccc2N1CC	Shiga toxin inh 121, Cycloheximide cs 29
CC(=O)Nc1ccc(NC(=O)c2cc(-c3cc(C)cc(C)c3O)n[nH]2)cc1	Cycloheximide cs 23, NS1 inh inconclusive
CC(C)OC(=O)CSc1nc(N)c(C#N)cc1C#N	Shiga toxin inh 42, Cycloheximide cs 27
Cc1cc(C(=O)Nc2cccc(C(=O)O)c2)oc1C	Shiga toxin inh 81, Cycloheximide cs 38, NS1 inh inconclusive
O=C(CN1C(=O)/C(=C/c2ccc(Cl)cc2)SC1=S)NC1C=CS(=O)(=O)C1 (stereo not drawn)	none
CN1CCN(C(=O)c2ccc(CSc3ccc(Cl)cc3)cc2)CC1	none
O=C1CC(c2ccco2)CC2=C1C(c1ccncc1)n1nc(C(F)(F)F)nc1N2 (stereo not drawn)	none (no result: NS1 inh, SARS PLpro yeast)
COc1cc(OC)cc(C(=O)NC(C)CCc2ccccc2)c1 (stereo not drawn)	none
CC(=O)Nc1ccccc1C(=O)C(=O)Nc1ccc(C)c(C)c1	Shiga toxin inh 39.9, Cycloheximide cs 40.1
Cc1cc(/C=C(/C#N)c2cccc(F)c2)c(C)n1-c1cccnc1	Shiga toxin inh 58.9, Cycloheximide cs 44.6
O=C(CNC(=O)c1ccncc1)N/N=C/c1ccccc1[N+](=O)[O-]	Shiga toxin inh 58, Cycloheximide cs 23 (no result: NS1 inh)
CC(C)Oc1cc(O)c2c(c1)OCC=C2CCC(=O)O	none (no result: Shiga toxin inh, Cycloheximide cs, SARS PLpro yeast)
Brc1ccc(-c2csc(NNC3=NCCCCC3)n2)cc1	Cycloheximide cs 24.9, NS1 inh inconclusive
O=C(CSc1nc2ccccc2s1)NCc1cc([N+](=O)[O-])ccc1O	none (no result: Shiga toxin inh, Cycloheximide cs, NS1 inh)
CCOC(=O)c1csc(NC(=O)c2ccc(S(=O)(=O)N(C)C)cc2)n1	none
Cn1cc(/C=C2\C(=O)NC(=O)N(c3ccccc3)C2=O)c2ccccc21	none
Cn1c(-c2ccc3c(c2)OCO3)cnc1N	Cycloheximide cs 13
COc1ccc(N2CCN(c3ccc4nnc(CCC(=O)Nc5ccc(C)cc5)n4n3)CC2)cc1	none
Cn1cc(Br)c(C(=O)Nc2sc3c(c2C(N)=O)CCC3)n1	Shiga toxin inh 52, Cycloheximide cs 30
COc1cccc(-n2cnc3sc4c(c3c2=O)CCC4)c1	none
CCN=C1SC(C(=O)Nc2cccc(Br)c2)CC(=O)N1CC (stereo not drawn)	none
CC(C)(C)c1ccc(S(=O)(=O)Nc2noc3ccccc23)cc1	none
Nc1nc(Nc2ccc(Cl)cc2)nc(NCCO)c1[N+](=O)[O-]	none
CCOc1ccccc1NC(=O)COn1nnc2ccccc21	Cycloheximide cs 16.8
CCc1ccc2c(Cl)c(C(=O)N/N=C/c3c[nH]c4ccccc34)sc2c1	Cycloheximide cs 22.3
CCCCOCCCNC(=O)c1c(-c2ccccc2)noc1C	none
Cc1ccc(C(=O)COC(=O)c2cc(=O)[nH]c3ccccc23)cc1C	Shiga toxin inh 150, Cycloheximide cs 24
CN1CCN(C(=O)c2cc(-c3ccccc3)on2)CC1	Shiga toxin inh 109, Cycloheximide cs 38
Cc1ccc(/C(O)=C2/C(=O)C(=O)N(CCN3CCOCC3)C2c2cccnc2)cc1 (stereo not drawn)	none
COc1ccc(NC(=O)CSc2nnc(CNC(=O)c3cccs3)o2)c(OC)c1	none
O=C(Nc1ccccc1)NC1CCCc2ccccc21 (stereo not drawn)	none
CC(=O)N/N=C/c1cc(C(C)C)cc(/C=N/NC(C)=O)c1O	none
Cc1cccc(CNC(=O)c2ccc(NC(=O)C3=CSCCO3)cc2)c1	Cycloheximide cs 40.0
COc1ccc(C(=O)Cn2nnc(-c3ccccc3F)n2)cc1	Cycloheximide cs 12
O=C(Nc1nc2ccc(S(=O)(=O)N3CCCC3)cc2s1)c1ccccn1	Shiga toxin inh 60, Cycloheximide cs 38 (no result: NS1 inh)
Cc1cc(C(=O)Cn2nc(C(=O)O)c3ccccc3c2=O)c(C)n1-c1ccc(F)cc1	Shiga toxin inh 154.6, Cycloheximide cs 48.7
Cc1ccc(C)c(C(=O)COC(=O)c2ccccc2N2C(=O)C3C4CCC(C4)C3C2=O)c1 (stereo not drawn)	none

Screens (PubChem)
